Results: paper PMC7862700, “An all-to-all approach to the identification of sequence-specific readers for epigenetic DNA modifications on cytosine”

Tests used:
Experiment in all cases: DAPPL (digital affinity profiling via proximity ligation, sequencing); 10 mM Tris-HCl pH 7.5, 50 mM NaCl, 1 mM DTT, 4% glycerol, room temperature, 30 min; GST-TFs on glutathione beads, 16-mer random dsDNA library, 0.1% formaldehyde crosslink after washing; high values mean tight binding
Conditions in all cases: protein: recombinant; tags: N-terminal GST; dsDNA, one strand shown
FLI1 = target: T1, FLI1 (Homo sapiens, UniProt Q01543 1-452)
T1 sequence: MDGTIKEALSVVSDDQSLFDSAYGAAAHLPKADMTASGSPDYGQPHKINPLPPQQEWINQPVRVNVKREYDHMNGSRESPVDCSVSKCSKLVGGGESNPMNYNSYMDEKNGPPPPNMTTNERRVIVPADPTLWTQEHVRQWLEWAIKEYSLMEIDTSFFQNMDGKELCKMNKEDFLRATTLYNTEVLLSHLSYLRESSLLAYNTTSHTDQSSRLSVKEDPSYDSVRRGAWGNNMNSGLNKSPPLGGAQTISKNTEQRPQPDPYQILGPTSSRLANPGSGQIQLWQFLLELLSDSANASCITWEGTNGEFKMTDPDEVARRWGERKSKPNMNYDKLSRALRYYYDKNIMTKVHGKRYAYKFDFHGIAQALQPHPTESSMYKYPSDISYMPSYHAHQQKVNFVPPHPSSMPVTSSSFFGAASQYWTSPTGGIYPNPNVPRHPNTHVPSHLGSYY
Method in brief: (§1)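 GST fusions of human transcription factors were expressed in yeast and captured with glutathione beads. Once given DNA barcodes and pooled alongside a tag-only sample, they were incubated for 30 min at room temperature with 200 nmole of a random double-stranded 16-mer DNA library in Tris/NaCl/DTT/glycerol buffer, then washed, crosslinked (0.1% formaldehyde), proximity-ligated, PCR-amplified and sequenced on an Illumina NextSeq500. The binding signal of each hexamer is its read frequency for a factor divided by its frequency for the tag-only sample.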

ELK1 = target: T2, ELK1 (Homo sapiens, UniProt P19419 1-428)
T2 sequence: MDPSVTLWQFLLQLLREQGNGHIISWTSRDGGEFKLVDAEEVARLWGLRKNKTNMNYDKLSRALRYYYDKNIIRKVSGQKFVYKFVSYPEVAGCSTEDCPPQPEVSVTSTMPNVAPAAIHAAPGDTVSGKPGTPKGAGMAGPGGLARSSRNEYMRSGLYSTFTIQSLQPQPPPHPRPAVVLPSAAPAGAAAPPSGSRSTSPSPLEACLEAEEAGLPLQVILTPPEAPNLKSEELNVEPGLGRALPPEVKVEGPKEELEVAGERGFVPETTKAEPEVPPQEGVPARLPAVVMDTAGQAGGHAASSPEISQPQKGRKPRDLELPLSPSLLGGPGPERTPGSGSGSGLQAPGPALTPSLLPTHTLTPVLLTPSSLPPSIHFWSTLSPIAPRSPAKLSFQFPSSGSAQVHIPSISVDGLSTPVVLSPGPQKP
Method in brief: as §1

GABPA = target: T3, GABPA (Homo sapiens, UniProt Q06546 1-454)
T3 sequence: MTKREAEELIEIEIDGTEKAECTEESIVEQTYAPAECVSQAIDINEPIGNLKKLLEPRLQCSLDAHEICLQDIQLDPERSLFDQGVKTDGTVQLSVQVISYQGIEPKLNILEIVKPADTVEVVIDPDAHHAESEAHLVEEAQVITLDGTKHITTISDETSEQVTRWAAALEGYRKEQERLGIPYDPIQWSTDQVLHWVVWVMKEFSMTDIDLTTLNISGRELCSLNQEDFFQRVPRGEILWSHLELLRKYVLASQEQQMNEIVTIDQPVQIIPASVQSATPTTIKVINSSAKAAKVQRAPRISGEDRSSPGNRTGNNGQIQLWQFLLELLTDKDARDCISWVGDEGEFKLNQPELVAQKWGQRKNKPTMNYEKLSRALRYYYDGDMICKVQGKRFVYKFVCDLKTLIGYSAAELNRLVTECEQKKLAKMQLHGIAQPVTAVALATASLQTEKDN
Method in brief: as §1

ERG = target: T4, ERG (Homo sapiens, UniProt P11308 1-479)
T4 sequence: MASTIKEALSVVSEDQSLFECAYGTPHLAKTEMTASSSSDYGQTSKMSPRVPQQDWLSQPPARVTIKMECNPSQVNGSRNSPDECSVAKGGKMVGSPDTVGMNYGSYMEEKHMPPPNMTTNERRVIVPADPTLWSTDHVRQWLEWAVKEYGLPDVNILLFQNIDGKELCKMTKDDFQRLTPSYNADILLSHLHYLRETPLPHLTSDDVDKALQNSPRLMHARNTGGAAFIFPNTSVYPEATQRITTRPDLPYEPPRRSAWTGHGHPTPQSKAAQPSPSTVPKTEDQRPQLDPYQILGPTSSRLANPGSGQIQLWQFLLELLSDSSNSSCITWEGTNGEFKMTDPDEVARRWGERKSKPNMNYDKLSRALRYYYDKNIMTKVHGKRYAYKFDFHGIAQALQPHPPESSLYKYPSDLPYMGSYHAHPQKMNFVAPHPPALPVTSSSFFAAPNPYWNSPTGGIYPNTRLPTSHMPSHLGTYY
Method in brief: as §1

ELF1 = ELF1 (Homo sapiens, UniProt P32519 1-619)
Method in brief: as §1

EHF = target: T5, EHF (Homo sapiens, UniProt Q9NZC4 1-300)
T5 sequence: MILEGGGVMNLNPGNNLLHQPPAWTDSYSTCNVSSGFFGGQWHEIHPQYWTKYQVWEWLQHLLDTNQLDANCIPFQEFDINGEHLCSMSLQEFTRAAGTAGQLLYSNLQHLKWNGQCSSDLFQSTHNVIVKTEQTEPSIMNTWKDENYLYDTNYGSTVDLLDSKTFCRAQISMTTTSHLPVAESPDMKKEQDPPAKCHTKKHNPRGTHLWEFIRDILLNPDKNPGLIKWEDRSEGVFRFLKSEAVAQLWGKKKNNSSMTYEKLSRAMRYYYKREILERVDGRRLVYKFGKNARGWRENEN
Method in brief: as §1

SPI1 = SPI1 (Homo sapiens, UniProt P17947 1-270)
Method in brief: as §1

ELK3 = target: T6, ELK3 (Homo sapiens, UniProt P41970 1-407)
T6 sequence: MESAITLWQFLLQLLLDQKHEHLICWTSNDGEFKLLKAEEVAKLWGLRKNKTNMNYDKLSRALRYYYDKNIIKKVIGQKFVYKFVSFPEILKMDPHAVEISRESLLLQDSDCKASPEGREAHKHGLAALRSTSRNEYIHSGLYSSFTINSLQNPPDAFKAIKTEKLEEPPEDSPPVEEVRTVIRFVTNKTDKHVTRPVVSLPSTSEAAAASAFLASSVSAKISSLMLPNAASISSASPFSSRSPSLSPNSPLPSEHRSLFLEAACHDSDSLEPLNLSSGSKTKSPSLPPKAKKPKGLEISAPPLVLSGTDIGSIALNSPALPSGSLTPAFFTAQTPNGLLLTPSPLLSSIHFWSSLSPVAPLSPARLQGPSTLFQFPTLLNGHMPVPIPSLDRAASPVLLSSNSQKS
Method in brief: as §1

SPIB = SPIB (Homo sapiens, UniProt Q01892 1-262)
Method in brief: as §1

SPIB, sequence (Q01892 whole entry): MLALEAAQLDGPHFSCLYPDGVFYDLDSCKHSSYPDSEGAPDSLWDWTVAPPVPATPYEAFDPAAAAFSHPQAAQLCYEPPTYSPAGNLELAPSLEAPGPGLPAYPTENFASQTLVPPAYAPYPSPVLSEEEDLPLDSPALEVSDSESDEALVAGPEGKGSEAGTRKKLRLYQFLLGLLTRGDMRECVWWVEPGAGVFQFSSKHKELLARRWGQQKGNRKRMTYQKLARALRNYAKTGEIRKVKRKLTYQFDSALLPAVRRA
ELF1, sequence (P32519 whole entry): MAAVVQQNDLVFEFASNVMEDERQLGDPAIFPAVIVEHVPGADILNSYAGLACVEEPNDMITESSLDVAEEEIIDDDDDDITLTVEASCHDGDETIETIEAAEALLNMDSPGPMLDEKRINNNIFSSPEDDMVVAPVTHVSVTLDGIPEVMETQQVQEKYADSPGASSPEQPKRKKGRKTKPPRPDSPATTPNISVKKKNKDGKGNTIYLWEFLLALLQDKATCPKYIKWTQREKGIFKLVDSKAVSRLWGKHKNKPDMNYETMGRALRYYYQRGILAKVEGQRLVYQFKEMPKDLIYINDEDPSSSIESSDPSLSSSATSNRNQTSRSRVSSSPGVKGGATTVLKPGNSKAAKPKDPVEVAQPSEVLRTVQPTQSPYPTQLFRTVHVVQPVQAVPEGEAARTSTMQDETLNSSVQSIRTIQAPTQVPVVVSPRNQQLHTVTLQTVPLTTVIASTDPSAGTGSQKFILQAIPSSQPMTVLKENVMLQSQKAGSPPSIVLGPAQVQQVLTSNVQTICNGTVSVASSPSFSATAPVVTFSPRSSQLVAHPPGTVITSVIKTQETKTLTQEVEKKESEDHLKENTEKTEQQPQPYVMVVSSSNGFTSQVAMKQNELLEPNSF

Sequence | binding signal (FLI1) | binding signal (ELK1) | binding signal (GABPA) | binding signal (ERG) | binding signal (ELF1) | binding signal (EHF) | binding signal (SPI1) | binding signal (ELK3) | binding signal (SPIB)
ACGTAA | 1.07 fold enrichment (6-mer frequency, TF over GST control) | 1.2 fold enrichment (6-mer frequency, TF over GST control) | 1.17 fold enrichment (6-mer frequency, TF over GST control) | 1.03 fold enrichment (6-mer frequency, TF over GST control) | 1.07 fold enrichment (6-mer frequency, TF over GST control) | 1.04 fold enrichment (6-mer frequency, TF over GST control) | 1.05 fold enrichment (6-mer frequency, TF over GST control) | 1.15 fold enrichment (6-mer frequency, TF over GST control) | –
AAGCAG | 1.1 fold enrichment (6-mer frequency, TF over GST control) | 1.14 fold enrichment (6-mer frequency, TF over GST control) | 1.13 fold enrichment (6-mer frequency, TF over GST control) | 1.11 fold enrichment (6-mer frequency, TF over GST control) | 1.12 fold enrichment (6-mer frequency, TF over GST control) | 1.12 fold enrichment (6-mer frequency, TF over GST control) | 1.24 fold enrichment (6-mer frequency, TF over GST control) | 1.23 fold enrichment (6-mer frequency, TF over GST control) | –
TGACTC | 1.49 fold enrichment (6-mer frequency, TF over GST control) | 1.39 fold enrichment (6-mer frequency, TF over GST control) | 1.4 fold enrichment (6-mer frequency, TF over GST control) | 1.39 fold enrichment (6-mer frequency, TF over GST control) | 1.36 fold enrichment (6-mer frequency, TF over GST control) | 1.27 fold enrichment (6-mer frequency, TF over GST control) | 1.27 fold enrichment (6-mer frequency, TF over GST control) | 1.41 fold enrichment (6-mer frequency, TF over GST control) | 1.42 fold enrichment (6-mer frequency, TF over GST control)
CACGAA | 1.05 fold enrichment (6-mer frequency, TF over GST control) | 1.15 fold enrichment (6-mer frequency, TF over GST control) | 1.19 fold enrichment (6-mer frequency, TF over GST control) | 1.1 fold enrichment (6-mer frequency, TF over GST control) | 1.11 fold enrichment (6-mer frequency, TF over GST control) | 1.07 fold enrichment (6-mer frequency, TF over GST control) | 1.06 fold enrichment (6-mer frequency, TF over GST control) | 1.03 fold enrichment (6-mer frequency, TF over GST control) | –
TATCAG | 1.15 fold enrichment (6-mer frequency, TF over GST control) | 1.21 fold enrichment (6-mer frequency, TF over GST control) | 1.14 fold enrichment (6-mer frequency, TF over GST control) | 1.09 fold enrichment (6-mer frequency, TF over GST control) | 1.15 fold enrichment (6-mer frequency, TF over GST control) | 1.13 fold enrichment (6-mer frequency, TF over GST control) | – | 1.15 fold enrichment (6-mer frequency, TF over GST control) | 1.2 fold enrichment (6-mer frequency, TF over GST control)
ATCATT | 1.07 fold enrichment (6-mer frequency, TF over GST control) | 1.05 fold enrichment (6-mer frequency, TF over GST control) | 1.06 fold enrichment (6-mer frequency, TF over GST control) | 1.02 fold enrichment (6-mer frequency, TF over GST control) | 1.05 fold enrichment (6-mer frequency, TF over GST control) | 1.01 fold enrichment (6-mer frequency, TF over GST control) | 1.05 fold enrichment (6-mer frequency, TF over GST control) | 1.01 fold enrichment (6-mer frequency, TF over GST control) | –
TACTGA | 1.03 fold enrichment (6-mer frequency, TF over GST control) | 1.08 fold enrichment (6-mer frequency, TF over GST control) | 1.06 fold enrichment (6-mer frequency, TF over GST control) | 1.03 fold enrichment (6-mer frequency, TF over GST control) | 1.13 fold enrichment (6-mer frequency, TF over GST control) | 1.13 fold enrichment (6-mer frequency, TF over GST control) | 1.02 fold enrichment (6-mer frequency, TF over GST control) | 1.09 fold enrichment (6-mer frequency, TF over GST control) | –
CGAGCA | 1.17 fold enrichment (6-mer frequency, TF over GST control) | 1.18 fold enrichment (6-mer frequency, TF over GST control) | 1.18 fold enrichment (6-mer frequency, TF over GST control) | 1.13 fold enrichment (6-mer frequency, TF over GST control) | 1.14 fold enrichment (6-mer frequency, TF over GST control) | 1.05 fold enrichment (6-mer frequency, TF over GST control) | – | 1.14 fold enrichment (6-mer frequency, TF over GST control) | 1.16 fold enrichment (6-mer frequency, TF over GST control)
